Laboratory results as given in PubChem BioAssay (NCI).
About 83,000 compounds went through this panel and 20% of them were active in at least one assay; those are over-represented in the sample as a whole.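 Step 1: grow cells in 96-well plates. Step 2: add test compound at a single concentration. Step 3: incubate 48 h. Step 4: record percent growth.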 The source made the active and inactive calls. How the source made its calls: active means growth percent below 10; inactive means the rest.

system: HCT-116 colon; assay: NCI-60 one-dose screen, 48 h (100 = growth as untreated, 0 = no growth, -100 = all killed); conditions: 10 µM

With `COc1cc(CNC(=O)C2CSC3(C)c4ccccc4C(=O)N23)cc(OC)c1OC` (stereo not drawn) as the molecule, how does the growth read?
The growth was 98.1% (inactive).

How did the growth turn out when `c1ccc(CSc2ncccc2-c2nnc(SCCN3CCOCC3)o2)cc1` was run?
The growth was 108% (inactive).

`CC[N+](CC)=c1ccc2nc3c(cc(NCc4ccccc4)c4ccccc43)oc-2c1` was tested. Which growth did it give?
The growth was -35.6% (active).

`N#CC1=CC2CN(Cc3ccccc3)C1C1C(=O)N(c3ccccc3)C(=O)C21` (stereo not drawn) was tested. Which growth did it give?
Its growth is 101% (inactive).

For `COc1ccc(-c2nn(-c3cccc(Cl)c3)cc2-c2nc(N)[nH]c(=O)c2C#N)cc1`, which growth is on record?
The growth was 58% (inactive).

`COc1cc2cc(Oc3ccc(NC(=O)Nc4ccc(Cl)c(C(F)(F)F)c4)cc3)c(C)nc2cc1OC` was tested. Which growth did it give?
The growth was -87.3% (active).

With `COc1cc2cc(Oc3ccc(NC(=O)Nc4ccc(Cl)c(Cl)c4)cc3)c(C)nc2cc1OC` as the molecule, how does the growth read?
Its growth is 10.5% (inactive).

With `COc1cc(-c2nn(-c3cccc(NC(=O)NCCNS(=O)(=O)c4ccc(Cl)cc4)c3)cc2-c2ccncc2)ccc1Cl` as the molecule, how does the growth read?
Its growth is 0.871% (active).

Which growth does the source give for `O=C(N/N=C/c1c(Cl)cccc1Cl)c1ccccc1Nc1cccc(C(F)(F)F)c1` here?
Its growth is 93.1% (inactive).

Which growth does the source give for `CC(=O)Nc1ccc(CC[C@H]2CCC/C=C/[C@@H]3C[C@H](O)C[C@H]3[C@H](O)/C=C/C(=O)O2)cc1` here?
The growth was -67.9% (active).

Which growth does the source give for `Cc1cc(Cl)ccc1Nc1nc(C(F)(F)F)ccc1C(=O)N/N=C/c1c(Cl)cccc1Cl` here?
Its growth is 1.5% (active).

For `CCOC(=O)CC(S(=O)(=O)c1ccccc1)S(=O)(=O)c1ccccc1`, which growth is on record?
Its growth is 102% (inactive).

For `Cc1cc(Cl)ccc1Nc1nc(C(F)(F)F)ccc1C(=O)N/N=C/c1cccc(O)c1`, which growth is on record?
The growth was 17.6% (inactive).
